Glioma ERSR ind: induces the endoplasmic reticulum stress response in human glioma cells | U87-MG GRP78 promoter luciferase reporter, 16 h | Potency, µM, inactives show top-dose activation, usual class: activators | actives 0.02% (n = 420,000) | AID 602332; note: series mostly up to about 76 µM; % of control where 0% means no effect; nearly all actives have a fitted effect of over 35% in size
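ERSR induction read as luciferase luminescence (Bright-Glo, 10 min at room temperature) in stably transfected human U87-MG glioma cells exposed to compounds for 16 h, using GRP78 as sensor.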
MBNL1-CUG inh: inhibitors of human MBNL1 binding to CUG repeat RNA; Q9NR56; TR-FRET MBNL1-His/biotin-(CUG)12 binding, 665/545 ratio; Potency, µM (doses to about 57.5 µM), for inactives: at the top dose activity change, negative = inhibition, actives largely listed as inhibitors; actives 0.036% (n = 280,000); AID 2675; active = well fitted inhibition curve with a large enough effect in the signal ratio, with a control signal flat, not every such curve was filed as active; inconclusive = small, poorly fitted or top-dose-only effect, or effect the other way, or a change in a side signal; inactive = no such curve, though single readings can be large or run the other way; the % refers to the signal ratio; note: % is set by controls: 0 for no effect and ±100 for the full control effect
Target sequence (Q9NR56 whole entry, looked up): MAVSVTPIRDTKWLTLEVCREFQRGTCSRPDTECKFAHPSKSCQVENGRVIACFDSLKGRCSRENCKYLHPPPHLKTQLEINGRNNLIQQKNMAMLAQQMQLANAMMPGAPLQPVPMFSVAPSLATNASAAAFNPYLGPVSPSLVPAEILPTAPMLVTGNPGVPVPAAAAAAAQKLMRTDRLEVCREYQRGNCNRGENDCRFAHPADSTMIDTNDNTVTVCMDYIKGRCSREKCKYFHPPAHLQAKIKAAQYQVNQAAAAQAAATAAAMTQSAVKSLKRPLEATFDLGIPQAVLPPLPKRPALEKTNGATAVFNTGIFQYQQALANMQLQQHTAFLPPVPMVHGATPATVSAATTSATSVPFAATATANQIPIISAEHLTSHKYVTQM
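MBNL1-His + Biotin-(CUG)12, cpd titration 92 nM–58 uM; Tb anti-His Ab 0.055 ng/ul, SA-XL665 5 nM (final); 60 min RT; ratiometric 665/545 nm, Ex 340 nm; normalized to buffer and full-complex controls.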
TDP-43 yeast inh: TDP-43 toxicity inhibition in yeast; TDP-43 expressing yeast growth rescue, BacTiter-Glo, 24 h; Potency, µM (highest dose often 46.1 µM), inactives show at the highest dose growth rescue (activation), hits mostly activators; actives 1.8% (n = 410,000); AID 652104; note: % of control where 0% means no effect; nearly all actives have a fitted effect of over 50% in size
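Yeast expressing TDP-43 (pregrown in raffinose, seeded at OD600=0.02 in galactose medium) exposed to compounds 24 hr at 30 deg C. Growth read by BacTiter-Glo luminescence; rescue of toxicity appears as increased signal.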
Abeta rescue: compounds reversing amyloid beta toxicity in yeast | yeast expressing A-beta42, growth rescue, OD600, 48 h; response scale: 0% DMSO, 100% iron-clioquinol control | Potency, µM (titrated, usually from 46.1 µM), most hits filed as activators | actives 0.063% (n = 410,000) | AID 1347071; note: nearly all actives have a fitted effect of over 55% in size
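Yeast A-beta toxicity model in growth medium with pinned compounds, 48 h at 30 C; growth read as absorbance at 600 nm. Normalized to FeCl3/clioquinol equimolar mix (positive) and DMSO (negative).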
aSyn rescue: rescues yeast growth from alpha-synuclein toxicity | Yeast expressing alpha-synuclein, growth rescue, BacTiter-Glo, 24 h | Potency, µM (highest dose often 46.1 µM), without a hit: at the highest dose growth rescue (activation), hits mostly activators | actives 0.14% (n = 370,000) | AID 652106; note: % of control where 0% means no effect; nearly all actives have a fitted effect of over 65% in size
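Readout is rescue of growth in alpha-synuclein-expressing yeast, so inhibitors of toxicity appear as activators. Growth after 24 hr at 30 deg C in galactose medium is quantified by luminescence.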
FUS yeast rescue: FUS proteinopathy suppression in yeast | actives 0.24% (n = 390,000) | Potency, µM (titrated, usually from 76.6 µM), actives largely listed as activators | AID 1347120 | S. cerevisiae FUS-expressing, growth rescue, OD600, 24 h;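 note: plate controls were DMSO vehicle for no effect and reference control for full effect; nearly all actives have a fitted effect of over 55% in size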
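Galactose (2%) drives FUS expression in yeast precultured in raffinose; seeding density OD 0.005. Test compounds incubated 24hr at 30C and 99% humidity before absorbance at 600 nm was measured.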
* marks the source's active call; other numbers are inactive results; i = inactive; ? = inconclusive; · = no result given; ! = not active in a repeat; [ ] = remark or other dose. In the library only some 2% were active in any assay of this set; here they are far more common. Unless noted, calls come from the whole dose curve; as a rule, active = well fitted curve in the direction sought with a large enough effect; inconclusive = small, poorly fitted or top-dose-only effect, or another doubt; inactive = no such curve, though single readings can be large; an effect the other way counts as inactive or inconclusive. Potency is the fitted concentration of half-maximal effect.

SMILES	Glioma ERSR ind	MBNL1-CUG inh	TDP-43 yeast inh	Abeta rescue	aSyn rescue	FUS yeast rescue
COc1ccc(S(=O)(=O)N2CN(Cc3ccco3)c3nc4ccccc4nc32)cc1	?	16%	0%	i	-2%	5.6µM*
COc1ccc2[nH]c(C(=O)N3CCN(c4ccccc4F)CC3)c(C)c2c1	-1%	0%	16µM*	i	1%	i
c1ccc(-c2noc(CSc3nnnn3C3CCCCC3)n2)cc1	4%	-5%	13µM*	i	3%	i
COc1ccccc1OCCSc1nc2ccccc2n1CCC(=O)O	0%	-3%	6%	i	0%	i
CCOc1ccccc1/C=N/OCC(=O)NCc1ccc(F)cc1	0%	-1%	22µM*	i	2%	i
O=c1[nH][nH]c2c1[C@H](c1ccc(F)cc1)O[C@H](C1CCCCC1)C2	·	·	32µM*	i	1%	?
Cn1c(-c2c(N)n(CCc3ccccc3)c3nc4ccccc4nc23)nc2ccccc21	-5%	38%	7%	i	-17%	?
Cc1ccc(C(=O)N(C)[C@H]2C[C@H]3c4[nH]c5c(-c6ccc7c(c6)OCO7)cccc5c4CCN3C[C@H]2[C@H](C)O)cc1	·	·	·	·	·	i
Cc1ccc(C(=O)Nc2cc(Cl)ccc2-n2cncn2)s1	-2%	·	?	i	10%	i
Cc1nc(Cl)sc1C(=O)Nc1ccc(C(C)(C)C)cc1	5%	-8%	11µM*	i	-12%	i
C[C@@H]1CN([C@H](C)CO)C(=O)c2cc(NC(=O)Nc3ccc(C(F)(F)F)cc3)ccc2O[C@H]1CN(C)S(=O)(=O)c1cccs1	-2%	·	15%	i	0%	10µM*
COCc1cc(Sc2ccc(Cl)cc2)nc(C)n1	1%	-4%	11µM*	i	-6%	i
CCOC(=O)NC(=S)Nc1cccc(NC(=S)NC(=O)OCC)c1	3%	5%	-11%	i	5%	i
CCC1(C2CCN(Cc3ccc(C)s3)CC2)NC(=O)N(CC2COc3ccccc3O2)C1=O (configuration not stated)	-4%	·	·	·	·	·
CC(NC(=O)C1CCOCC1)c1nnc2n1CCN(Cc1cc3c(cc1Cl)OCO3)CC2 (configuration not stated)	-6%	·	·	·	·	·
COc1ccc([C@H]2CC(=O)C=C(c3cccc(Cl)c3O)C2)cc1OC	-1%	·	18µM*	i	5%	i
COC(=O)c1cc(C(=O)c2ccc(Cl)cc2Cl)cn1C	0%	-29%	11µM*	i	-5%	i
CN1C(=S)N(c2cccnc2)C(=O)/C1=C\c1ccc(C(C)(C)C)cc1	?	6%	16µM*	i	?	i
COc1ccc(Cl)cc1Cn1c(C)c(C(=O)N(C)Cc2ccc(F)cc2)sc1=O	-3%	·	22µM*	i	8%	i
O=C(Oc1c(Cl)cc(Cl)c2cccnc12)c1ccco1	-3%	2%	?	i	3.5µM*	·
Cc1cc2cc(C(c3nnnn3Cc3ccco3)N3CCc4ccccc43)c(=O)[nH]c2cc1C (configuration not stated)	-6%	12%	0%	i	0%	?
CCC(=O)N1N=C(c2ccc(C)o2)CC1c1ccc(Br)cc1 (configuration not stated)	0%	10%	18µM*	i	20%	·
Cn1c(SCC2CCCO2)nnc1C1CCN(Cc2ccccc2O)CC1 (configuration not stated)	-2%	·	·	·	·	·
N#Cc1c(-c2ccc(Br)cc2)nc2n(c1=O)CCCS2	1%	?	?	i	0%	i
COc1cccc(CNC(=O)c2c(C)nn(-c3ccc(F)cc3)c2-n2cccc2)c1	-3%	·	?	i	1%	i
SMILES	Glioma ERSR ind	MBNL1-CUG inh	TDP-43 yeast inh	Abeta rescue	aSyn rescue	FUS yeast rescue
Cc1ccc2[nH]cc(C(c3ccccc3)c3ccc(Cl)s3)c2c1 (configuration not stated)	-11%	·	?	i	·	i
COc1cc(C(=O)O/N=C(\N)c2ccccn2)cc(OC)c1OC	7%	12%	?	i	-1%	i
O=C(COC(=O)Cc1c[nH]c2ccccc12)Nc1cc(S(=O)(=O)N2CCOCC2)ccc1Cl	-1%	·	10%	i	1%	35µM*
O=C(NCc1nc2ccccc2[nH]1)C1=C[C@H](C2CCCCC2)C[C@H](OCCCCO)O1	-5%	·	9%	i	-6%	i
Cc1nn2c(-c3ccc(F)cc3)ccnc2c1Br	-5%	13%	15%	i	14%	i
Clc1ccc([C@H]2OC[C@@]3(CNCCc4c[nH]c5ccccc45)CS[C@H](c4ccc(Cl)cc4)N23)cc1	·	·	·	·	·	i
O=C(C1CC1)N1CCN(c2nc3ccccc3s2)CC1	2%	9%	-8%	i	12%	i
Cc1cc(C)c(NS(=O)(=O)c2cccc3cccnc23)c(C)c1	-4%	-5%	2%	i	-3%	i
CCC1C(=O)NCCN1Cc1ccc2c(c1)CN(Cc1ccc3c(c1)OCCO3)CCO2 (configuration not stated)	-4%	·	·	·	·	·
Cn1c(/C=C/c2ccccc2)nc2ccccc2c1=O	1%	10%	?	i	-13%	i
Cc1ccc(Sc2c([N+](=O)[O-])ncn2C)cc1	6%	13%	10µM*	i	0%	i
O=C(NNc1ccccc1)c1ccc(Cl)c(Cl)c1	1%	·	13µM*	i	?	·
O=C(c1cscn1)N1CCOc2ccc(CN3CCC(Oc4cccnc4)CC3)cc2C1	-5%	·	·	·	·	·
O=C(O)c1ccc(C=C(c2nc3ccccc3s2)c2nc3ccccc3s2)cc1	-7%	4%	-16%	i	12%	i
O=C(c1ccc2c(c1)CCN2S(=O)(=O)c1ccccc1)N1CCN(c2ccc(F)cc2)CC1	-1%	1%	?	i	14%	18µM*!
Cc1cccc(C)c1NC(=O)c1nc(S(=O)(=O)Cc2ccccc2)ncc1Cl	-19%	-2%	10µM*	i	19%	i
CSc1ccccc1NC(=O)CCS(=O)(=O)c1nc(-c2ccc3c(c2)OCO3)cc(C(F)(F)F)n1	?	·	11µM*	i	-4%	i
Nc1ccc(C(=O)N/N=C/c2cccc(Oc3ccccc3)c2)cc1	11%	?	13µM*	i	0%	i
COc1ccc(S[C@]2(C(=O)N3CCOCC3)CC(=O)N(C(=O)C3CC3)[C@@H]2c2ccc(OC)cc2)cc1	·	·	·	·	·	i
COC(=O)c1cc(C(=O)c2cccc(Cl)c2Cl)cn1C	1%	-12%	18µM*	i	13%	i
Cn1nc(C(=O)NCc2ccc(Cl)cc2)c2c1-c1ccccc1SC2	-2%	·	8%	i	·	i
COc1cccc(CSc2nnc(CSc3nc4nc(C)cc(C)n4n3)s2)c1	-2%	-13%	20µM*	i	2%	i
COC(=O)c1ccc(C2Nc3ccc(/C(C)=N/NC(=O)C(OC)c4ccccc4)cc3C3C=CCC32)cc1 (configuration not stated)	-5%	?	-1%	i	1%	4.5µM*
Cc1ccc(S(=O)(=O)N2CCN(Cc3cccc(F)c3)CC2)cc1	-6%	·	-13%	i	10%	i

Screens from PubChem.
